Tgondii IFNg: T. gondii growth inhibition with IFN-gamma, primary screen, cell-based; Toxoplasma gondii growth in IFN-gamma-treated host cells; active compounds read low; activity change, negative = inhibition, % (test concentration not listed); 69,000 compounds, 3.8% hits; in the data active means activity change below about -70%, passing the limit was not always enough;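 further: host cells are HeLa cells infected with Toxoplasma gondii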
An asterisk follows results filed as active; ! = a repeat was not active. This excerpt belongs to a sample that is enriched for hits.

How did O=C(O)c1ccccc1O do in these assays?
Tgondii IFNg: 7.2

Results for COc1ccccc1C(=O)N1CCc2c([nH]c3ccccc23)C1c1ccc(Cl)cc1 (centres undefined) ?
Tgondii IFNg: 30.5

How did Cc1c(C2CCN(CCc3ccccc3)CC2)noc1-c1ccc(Cl)cc1 do in these assays?
Tgondii IFNg: -76.4*!

What do the screens show for `COc1ccc(-c2nc(C(=O)NC(C)CN3CCOCC3)cs2)cc1` (centres undefined)?
Tgondii IFNg: 25.9

Results for CSc1nccc(-c2ccc(S(C)(=O)=O)cc2)n1 ?
Tgondii IFNg: -4.4

Results for COc1c(O[C@@H]2O[C@H](CO)[C@@H](O)[C@H](O)[C@H]2O)cc2c(c1OC)-c1ccc(SC)c(=O)cc1[C@@H](NC(C)=O)CC2 ?
Tgondii IFNg: 12.0

What do the screens show for `O=C(Nc1ccccc1)OCc1cccc(COC(=O)Nc2ccccc2)c1F`?
Tgondii IFNg: -82.3*

How did CCOc1ccccc1-c1nc(CSc2nc3c(=O)[nH]cnc3n2-c2ccc(C)cc2)c(C)o1 do in these assays?
Tgondii IFNg: 120.4

How did Cc1cccc(N2C[C@H]3CN(C(=O)c4ccccc4)C[C@H]3C2)n1 do in these assays?
Tgondii IFNg: 9.6

How did COc1cccc(-c2nc(Cn3ccn4nc(-c5cccs5)cc4c3=O)c(C)o2)c1OC do in these assays?
Tgondii IFNg: -96.9*

How did Cn1c(Nc2ccc(C(F)(F)F)cc2)nc2cc(Oc3ccnc(-c4ncc(C(F)(F)F)[nH]4)c3)ccc21 do in these assays?
Tgondii IFNg: -72.5*

How did Cc1cccc(C(=O)N2CCC3(CC2)NC(=O)c2cc(C)ccc2N3C)c1 do in these assays?
Tgondii IFNg: -11.0

How did Cc1ncc2c(c1CNC(=O)/C=C/c1ccccc1)CCN(C(=O)C1Cc3ccccc3O1)C2 (centres undefined) do in these assays?
Tgondii IFNg: 4.3

How did Cn1cc(-c2nc3c(c(NC4CC4)n2)CN(S(=O)(=O)c2cccc(F)c2)CC3)cn1 do in these assays?
Tgondii IFNg: -73.9*

Results for Cc1nn(Cc2ccccc2)c(C)c1CN(Cc1ccc2c(c1)OCO2)CC(C)O (centres undefined) ?
Tgondii IFNg: -49.5

What do the screens show for `Cc1nc2n(c(=O)c1CCN1CCC(c3noc4cc(F)ccc34)CC1)CCCC2O` (centres undefined)?
Tgondii IFNg: 22.8

What do the screens show for `CCN1c2cc(C)ccc2-n2cccc2C12CCN(C(=O)Nc1cc(Cl)c(OC)cc1OC)CC2`?
Tgondii IFNg: -47.2

How did Cc1cccc(-n2cc(-c3ccnc(NC(C)Cc4ccncc4)n3)cn2)c1 (centres undefined) do in these assays?
Tgondii IFNg: -50.7

What do the screens show for `CN1[C@@H](C(=O)NCc2ccccn2)C[C@@H](c2cccs2)NS1(=O)=O`?
Tgondii IFNg: -34.5

How did CN(C)CCN(Cc1cccs1)S(=O)(=O)c1ccc2[nH]c(=O)ccc2c1 do in these assays?
Tgondii IFNg: 360.9

How did CCO[C@@H]1CC[C@@H]2[C@@H]1OCCN2C(=O)c1ccc2ccccc2c1 do in these assays?
Tgondii IFNg: 0.7

Results for c1ccc(-c2nc3ccccc3nc2-c2cccc3ccccc23)cc1 ?
Tgondii IFNg: 27.0

How did COc1ccccc1CCC1CCN(C(=O)CC2(C)C(=O)N=C3C=CC=CN32)CC1 (centres undefined) do in these assays?
Tgondii IFNg: -5.4

How did CCNC(=O)c1nc(Nc2ccccc2)c2ccccc2n1 do in these assays?
Tgondii IFNg: -27.1

How did O=C(Cn1ncc2c(N3CCCC3)ncnc21)Nc1ccc(Br)cc1 do in these assays?
Tgondii IFNg: 195.1

Results for Cc1ccc(OCCCN(C)C(=O)c2cn(-c3ccccc3)nn2)c(C)c1 ?
Tgondii IFNg: -12.3

What do the screens show for `CN1CCC=C(c2noc(C3CCCN3C(=O)C3CCCCC3)n2)C1` (centres undefined)?
Tgondii IFNg: 2.2

How did CCOc1ccc(-c2nc(Cn3nnc(C(=O)Nc4cc(OC)ccc4OC)c3C)c(C)o2)cc1 do in these assays?
Tgondii IFNg: 81.5

How did CN(C)C(=O)N1Cc2nc(C(=O)NCc3cccc(F)c3)oc2C1 do in these assays?
Tgondii IFNg: 7.2

What do the screens show for `COc1cccc(-c2nc3c(s2)CN(S(=O)(=O)c2ccc(F)cc2)CC3)c1`?
Tgondii IFNg: -78.6*

What do the screens show for `CS(=O)(=O)N1CCC2(CC1)CN(c1cncnc1)C(=O)CO2`?
Tgondii IFNg: 5.7

How did Cc1cc(C)n(Cc2nc(-c3ccc(NC(=O)c4ccc(F)cc4F)cc3)oc2C)n1 do in these assays?
Tgondii IFNg: -84.8*

Results for Cc1ccc2[nH]c3c(c2c1)CCNC3=O ?
Tgondii IFNg: -93.5*

What do the screens show for `O=C(C1CCC1)N1CC[C@H]2CN(Cc3cccc(Cl)c3)S(=O)(=O)[C@@H]2CC1`?
Tgondii IFNg: -29.6

What do the screens show for `COc1cc(OC)c(NC(=O)Nc2ccc(-c3nc(-c4ccccc4)co3)cc2)cc1Cl`?
Tgondii IFNg: -85.0*

Results for CCOCC12CCCOC1CCN(S(=O)(=O)N(C)C)C2 (centres undefined) ?
Tgondii IFNg: -10.1

How did Cc1nn(C)c(C)c1CCNC(=O)C1CCN(c2ccc(C(F)(F)F)cn2)CC1 do in these assays?
Tgondii IFNg: 5.1

How did CNC(=O)CN1CCOCC12CCN(Cc1cnc[nH]1)CC2 do in these assays?
Tgondii IFNg: inactive

What do the screens show for `Cn1c(C(=O)NCc2ccco2)cc2c1c1ccccc1n2CC1CC1`?
Tgondii IFNg: 3.5

What do the screens show for `Cc1cccc(-c2nc(Cn3nnc(C(=O)NCc4cccc(Cl)c4)c3C)c(C)o2)c1`?
Tgondii IFNg: -96.9*

How did COc1cccc(-c2nc3c(s2)CN(S(=O)(=O)c2ccccc2C)CC3)c1 do in these assays?
Tgondii IFNg: -106.8*

What do the screens show for `Cc1ccc2[nH]c(=O)c(Cc3ccccc3)c(O)c2c1`?
Tgondii IFNg: 9.6

What do the screens show for `COc1cccc(-c2ccc3c(C4CCCN4C(=O)C(F)(F)F)nnn3c2)c1` (centres undefined)?
Tgondii IFNg: 1.0

How did Cc1ccc(C(=O)Nc2ccc(-c3nc(Cn4nc(C)cc4C)c(C)o3)cc2)cc1 do in these assays?
Tgondii IFNg: -54.8

What do the screens show for `CNC(=O)Cn1cc(-c2cccc3ccnn23)cn1`?
Tgondii IFNg: 3.4

How did O=C1NC2(CCc3ccccc31)CCN(Cc1ccnc(N3CCCCC3)n1)C2 (centres undefined) do in these assays?
Tgondii IFNg: 18.1

Results for CCC(C)N(Cc1cccnc1)C(=O)c1cncc(C)c1 (centres undefined) ?
Tgondii IFNg: -0.9

How did COc1cc(-c2cccc(NC(C)=O)c2)cc(OC)c1OC do in these assays?
Tgondii IFNg: 11.3

How did CO[C@H]1CN(C)C(=O)c2cc(NC(=O)c3ccc(Oc4ccccc4)cc3)ccc2OC[C@@H](C)NC[C@H]1C do in these assays?
Tgondii IFNg: 21.5

What do the screens show for `CCOCC1CN(C(=O)c2cc(C)no2)Cc2cncn2C1` (centres undefined)?
Tgondii IFNg: 1.6

How did CCNc1ccnc(N2CCN(Cc3ccc4c(c3)OCO4)CC2)n1 do in these assays?
Tgondii IFNg: -12.8

What do the screens show for `COc1nccnc1-c1ccc2c(c1)OCO2`?
Tgondii IFNg: 10.4

What do the screens show for `C[C@@H]1CN([C@@H](C)CO)S(=O)(=O)c2ccc(-c3ccncc3)cc2O[C@H]1CN(C)S(C)(=O)=O`?
Tgondii IFNg: 71.9

Screens: PubChem BioAssay, Broad Institute
